Giardia kill: kills Giardia lamblia; Giardia lamblia trophozoite viability; activity change, % at 7.66 µM, hits read low; 340,000 tested, 0.15% active; in the data active = activity change below about -80%; inconclusive = between about -30% and that limit;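 also: parasites exposed to compound for two days anaerobically before the ATP read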
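Media and compound were dispensed first, then trophozoites at 100 cells/well; plates sat 48 hrs at 37 deg C without oxygen before ATP luminescence reagent was added and read after 15-30 min at room temperature.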
IL-1B inflam inh: inhibitors of inflammasome signaling (IL-1 beta secretion) | THP-1 LPS/ATP IL-1B secretion, AlphaLISA, 16 h; active compounds read low | activity change, % at 57.5 µM | 360,000 tested, 4.7% active | AID 743279; in the data active = activity change below about -50%; inconclusive = mostly about -30% to -49%
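Secreted IL-1B measured by AlphaLISA bead assay after 16 h compound exposure of THP-1 cells; compounds (final up to 57.5 uM) added 1 h before LPS (250 ng/mL) and ATP (1.25 mM) stimulation; lower signal means less secretion.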
DT40 TDP1 no CPT: qHTS for Inhibitors of human tyrosyl-DNA phosphodiesterase 1 (TDP1): qHTS in cells in absence of CPT; DT40 Tdp1-/- hTDP1 cells, no CPT, ATP luminescence, 48 h; Potency, µM (top dose mostly 46.2 µM), for the others: at the highest dose activity change, negative = growth inhibition, most hits filed as inhibitors; 420,000 tested, 15% active; AID 686978, 2013; also: potency is read from the fitted curve at half-maximal effect; nearly all actives have a fitted effect of over 55% in size
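DT40 Tdp1-/-;hTDP1 cells, no CPT (DMSO vehicle only), 400 cells/well; compounds pin-transferred; ≥48 hr, 37 °C; CellTiter-Glo 30 min RT dark, luminescence read.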
DT40 TDP1 CPT: growth inhibition of DT40 Tdp1-/-;hTDP1 cells with camptothecin (screen for TDP1 inhibitors); chicken DT40 Tdp1-/-;hTDP1 cells + 20 nM CPT, ATP luminescence, 48 h; Potency, µM (titrated, usually from 46.2 µM), inactives show at the highest dose activity change, negative = growth inhibition, hits mostly inhibitors; 420,000 tested, 12% active; also: potency is read from the fitted curve at half-maximal effect; nearly all actives have a fitted effect of over 55% in size
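Cell growth measured by CellTiter-Glo luminescence after a minimum 48 h, 37 C compound exposure with 20 nM CPT in Tdp1-knockout DT40 cells stably expressing hTDP1, seeded 400/well; qHTS titration format.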
TDP1 block: TDP1 (human) enzyme inhibition; recombinant TDP1, AlphaScreen DNA substrate cleavage; Potency, µM (doses to about 130 µM), inactives show top-dose activity change, negative = inhibition, most hits filed as inhibitors; 350,000 tested, 0.28% active; Q9NUW8; also: potency is read from the fitted curve at half-maximal effect; nearly all actives have a fitted effect of over 40% in size
Target sequence (Q9NUW8 whole entry, looked up): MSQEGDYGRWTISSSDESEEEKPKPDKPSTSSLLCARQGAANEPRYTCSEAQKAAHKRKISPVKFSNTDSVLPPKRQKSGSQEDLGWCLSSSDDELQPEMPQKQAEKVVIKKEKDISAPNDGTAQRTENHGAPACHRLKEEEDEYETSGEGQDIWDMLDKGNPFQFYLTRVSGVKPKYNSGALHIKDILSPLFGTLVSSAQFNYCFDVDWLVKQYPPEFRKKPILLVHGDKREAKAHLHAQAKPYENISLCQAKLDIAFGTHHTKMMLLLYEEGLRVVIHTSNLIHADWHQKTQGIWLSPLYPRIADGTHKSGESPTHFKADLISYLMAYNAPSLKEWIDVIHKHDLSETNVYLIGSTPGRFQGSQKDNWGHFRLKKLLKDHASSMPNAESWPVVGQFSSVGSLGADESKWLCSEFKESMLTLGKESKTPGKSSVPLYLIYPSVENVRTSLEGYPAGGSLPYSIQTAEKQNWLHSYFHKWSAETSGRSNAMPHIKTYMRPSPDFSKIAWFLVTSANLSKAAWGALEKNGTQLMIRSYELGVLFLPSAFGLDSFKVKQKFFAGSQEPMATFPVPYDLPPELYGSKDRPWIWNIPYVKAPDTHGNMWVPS
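AlphaScreen read-out: signal falls as enzyme removes the 3' tyrosine-FITC from a 5'-biotinylated DNA oligo (15 nM, 5 min, RT). Enzyme was E. coli-made recombinant Tdp1 at 1 nM, exposed to compound for 15 min beforehand; beads 10 ug/ml, 10 min.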
ELG1 DNA repair: ELG1-dependent DNA repair inhibition; HEK293T ELG1-luciferase reporter, luminescence, 16 h; DNA damage induced by 5-fluorouridine; Potency, µM (highest dose often 46.1 µM), without a hit: at the top dose activity change, negative = inhibition, actives largely listed as inhibitors; 330,000 tested, 2.3% active; AID 504467; also: potency is read from the fitted curve at half-maximal effect; nearly all actives have a fitted effect of over 55% in size
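DMSO vehicle served as the neutral condition. Each well held 2,000 cells given 5-fluorouridine plus compound; after 16 hr at 37 °C/5% CO2, ONE-Glo was added and luciferase measured 30 min later.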
Active calls of the source: *; i = inactive; ? = inconclusive; · = no result given; [ ] = dose if it differs, or a comment. An excerpt weighted towards active compounds, which were near 19% of everything screened. Unless noted, calls follow the shape of the dose curve; as a rule, active = well fitted curve in the direction sought with a large enough effect; inconclusive = small, poorly fitted or top-dose-only effect, or another doubt; inactive = no such curve, though single readings can be large; an effect the other way counts as inactive or inconclusive. % is scaled to controls: 0 for no effect and ±100 for the full control effect.

SMILES | Giardia kill | IL-1B inflam inh | DT40 TDP1 no CPT | DT40 TDP1 CPT | TDP1 block | ELG1 DNA repair
COCCCN(C(=S)Nc1c(C)cc(C)cc1C)C(C)c1ccccn1 (stereo not given) | -10 | 1 | 21µM* | ? | -1% | -8%
CCOC(=O)c1c(C)[nH]c(C)c1C(=O)CSc1nnc(-c2ccc(OC(F)F)cc2)o1 | -23 | 18 | 12µM* | ? | -1% | ?
O=C(NC1CCCC1)c1cc(Nc2cccc(C(F)(F)F)c2)nc2ccccc12 | · | · | ? | ? | -4% | ·
Cc1ccc(C(=O)NC2CC(C)(C)NC(C)(C)C2)cc1S(=O)(=O)N1CCCCC1 | 4 | -9 | -13% | 3% | -13%[0.505 µM] | 2%
CC(=O)Nc1c(C(=O)Nc2cccc(C)c2)nnn1-c1ccc(C)cc1 | · | · | ? | ? | 3% | ·
NS(=O)(=O)c1ccc(Cl)c(S(N)(=O)=O)c1 | -4 | 6 | -4% | 2% | 0% | ·
Cc1ccc(NC(=O)CCn2nc(-c3ccccc3)c3ccccc3c2=O)c(C)c1 | · | · | ? | 21µM* | 0% | ·
CCOC(=O)c1ccc(NC(=O)N2CC3CCCN3c3ccccc32)cc1 (stereo not given) | · | · | ? | ? | 11% | ·
NC(=O)C[C@@H](N)C(=O)O | · | · | ? | -12% | 1% | ·
O=C(CS(=O)(=O)c1cn(CC(=O)N2CCCC2)c2ccccc12)Nc1ccccc1F | 9 | 0 | -4% | -6% | 2%[56.1 µM] | 9%
Fc1ccc(-c2cn(-c3ccccc3)c3[n+]2CCS3)cc1 | 9 | -13 | 23µM* | ? | · | 21µM*
O=C(CCCCC(=O)N1CCN(c2ccccc2)CC1)N1CCN(c2ccccc2)CC1 | · | · | · | · | -5% | -2%
CCCOc1cccc(C(=O)Nc2cc(-c3ccccc3)no2)c1 | · | · | ? | 12µM* | -4% | ·
Cc1cc2c(s1)c1cnn(Cc3cccc(F)c3F)c(=O)c1n2C | · | · | · | · | -4% | ·
CC(=O)c1cccc(NC(=O)N2CCCCCC2)c1 | 12 | 8 | -1% | 6% | 2%[56.1 µM] | 15%
CCC1=NN2C(=N)/C(=C\c3cccn3-c3ccc(Cl)cc3)C(=O)N=C2S1 | 20 | 0 | -15% | 18% | 2% | ?
CCC/C=C/c1ccc(CN2C(C(C)C)C(=O)N(Cc3cn(CC4CCCCC4)nn3)CCS2(=O)=O)cc1 (stereo not given) | · | -12 | 12µM* | 16µM* | · | ·
C=CCOc1ccc(C2C(C(=O)c3ccco3)=C(O)C(=O)N2c2nnc(C)s2)cc1 (stereo not given) | 17 | 9 | ? | ? | 4% | 5%
c1cc(-c2ccsc2)n2cnnc2c1 | · | 13 | -3% | -10% | · | ·
CCC(=O)NC(=S)NNC(=O)c1ccc(NC(=O)c2ccccc2)cc1 | 9 | -10 | 7.3µM* | 5.8µM* | 8% | -18%
COc1ccc2c(C)cc(Sc3nnnn3-c3ccccc3)nc2c1 | -6 | -95* | ? | ? | 0% | 26µM*
O=C(NCCc1ccc(F)cc1)C(=O)NCC(c1ccco1)S(=O)(=O)c1cccs1 (stereo not given) | · | · | ? | ? | -8% | ·
